We go through four compounds from PubChem BioAssay (EPA / NIEHS).

For test [1], the target named is Transcription factor E2F1 (Homo sapiens) (UniProt Q01094). Kind of test: ATG_E2F_CIS: Attagene CIS-FACTORIAL HepG2 Assay for human E2F Transcription Factor 1 (AID 2282935). To be noted: HepG2 Attagene cis-reporter, E2F reporter RNA transcripts; actives raise or lower the signal. A digest of the protocol:
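First, HepG2 cells were transfected with reporter transcription units. Next, they were dosed for 24 h. Then RNA was isolated, converted to cDNA, PCR-amplified, FAM-labeled, HpaI-digested and analyzed by capillary electrophoresis.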

The nature of test [2]: ATG_E_Box_CIS: Attagene CIS-FACTORIAL HepG2 Assay for human Enhancer Box (E-box) (AID 2282936). Conditions: HepG2 E-box cis-reporter transcription, actives raise or lower the signal. A digest of the protocol:
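Endogenous transcription factor activity was sensed in human HepG2 liver cells through transfected cis-promoter reporter units. After 24 h of dosing, total RNA was reverse-transcribed and reporter cDNA resolved by capillary electrophoresis.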

A short description of test [3]: ATG_M_61_CIS: Attagene CIS-FACTORIAL HepG2 Assay for M61 Transcription Factor (Internal Marker) (AID 2282937). Conditions: HepG2 Attagene CIS-FACTORIAL M61 internal marker reporter; actives raise or lower the signal. The gist of the method: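 Endogenous transcription factor activity in HepG2 is read through transiently transfected cis-element reporter units. After 24 h dosing, RNA undergoes reverse transcription, PCR and primer extension with 6-FAM before capillary electrophoresis; DMSO-referenced bidirectional fit.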

Test [4] in a line: ATG_M_19_CIS: Attagene CIS-FACTORIAL HepG2 Assay for M19 Transcription Factor (Internal Marker) (AID 2282939). Conditions: HepG2 Attagene CIS-FACTORIAL M19 internal marker reporter; actives raise or lower the signal. The gist of the method:
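Internal marker readout, fitted in both directions against DMSO, from HepG2 cells carrying transfected cis-element reporter constructs; RT-PCR and capillary electrophoresis of reporter mRNA after 24 h exposure.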

A short description of test [5]: ATG_ERE_CIS: Attagene CIS-FACTORIAL HepG2 Assay for Estrogen Response Element (ERE) (AID 2282940). Conditions: HepG2 ERE cis-reporter, Attagene RNA transcript; actives raise or lower the signal. The gist of the method: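 After 24 h compound treatment, RNA from transfected HepG2 cells was reverse-transcribed, reporter cDNA PCR-amplified, FAM-labelled, HpaI-cut and resolved by capillary electrophoresis. ERE-driven cis reporter transcripts reflect endogenous factors; gain or loss scored against DMSO.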

A short description of test [6]: ATG_Ets_CIS: Attagene CIS-FACTORIAL HepG2 Assay for human Erythroblast Transformation Specific (ETS) (AID 2282941). Conditions: HepG2 ETS cis-reporter transcription, actives raise or lower the signal. A digest of the protocol:
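Multiplexed reporter transcript profiling: HepG2, 24 h treatment, total RNA to cDNA, PCR, 6-FAM labelling, HpaI cut, capillary electrophoresis. Gain- or loss-of-signal fitted against DMSO.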

For test [7], the target named is Hepatocyte nuclear factor 3-beta (Homo sapiens) (UniProt Q9Y261). Briefly: ATG_FoxA2_CIS: Attagene CIS-FACTORIAL HepG2 Assay for human Forkhead box A2 (FOXA2) (AID 2282942). To be noted: HepG2 cis-reporter transcription factor activity, 24 h; actives raise or lower the signal. The gist of the method: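 Reporter transcript induction is measured by fluorescence after capillary electrophoresis of RT-PCR products from HepG2 cells exposed 24 h. Cis-regulated reporter units report endogenous factor activity; curves fitted both directions against DMSO.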
Sequence of Hepatocyte nuclear factor 3-beta (Homo sapiens) (Q9Y261 whole entry, looked up): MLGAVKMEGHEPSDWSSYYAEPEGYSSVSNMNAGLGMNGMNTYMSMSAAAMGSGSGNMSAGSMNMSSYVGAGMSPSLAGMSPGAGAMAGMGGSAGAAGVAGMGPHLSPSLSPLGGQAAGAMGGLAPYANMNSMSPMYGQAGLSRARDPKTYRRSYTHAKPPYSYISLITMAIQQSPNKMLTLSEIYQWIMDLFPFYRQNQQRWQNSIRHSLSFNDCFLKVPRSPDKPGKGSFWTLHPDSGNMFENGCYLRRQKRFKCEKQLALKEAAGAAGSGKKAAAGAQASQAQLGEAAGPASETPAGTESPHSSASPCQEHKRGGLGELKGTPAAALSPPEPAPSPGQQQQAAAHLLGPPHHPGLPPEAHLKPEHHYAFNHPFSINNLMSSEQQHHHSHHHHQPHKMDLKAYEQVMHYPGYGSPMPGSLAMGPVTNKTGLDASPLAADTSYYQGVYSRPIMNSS

Test [8] can be described thus: ATG_FoxO_CIS: Attagene CIS-FACTORIAL HepG2 Assay for human Forkhead box O (FoxO) (AID 2282943). Conditions: HepG2 Attagene cis-reporter, FoxO element, mRNA; actives raise or lower the signal. A digest of the protocol: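 Values reflect reporter mRNA induction or loss in HepG2 cells 24 h post-dosing, fitted bidirectionally with DMSO as negative control and baseline. Detection used RT-PCR and fluorescence capillary electrophoresis.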

Test [9] in a line: ATG_GATA_CIS: Attagene CIS-FACTORIAL HepG2 Assay for human GATA Binding Protein (AID 2282944). To be noted: HepG2 GATA cis-element reporter, Attagene multiplex mRNA; actives raise or lower the signal. The gist of the method:
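Reporter transcripts from a GATA cis-regulated unit, among multiplexed reporters in transfected HepG2 cells, were measured by RT-PCR with capillary electrophoresis after 24 h dosing. Induction or loss scored relative to DMSO.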

Test [10] is described as follows: ATG_GLI_CIS: Attagene CIS-FACTORIAL HepG2 Assay for human Zinc Finger Protein GLI1 (AID 2282945). To be noted: HepG2, Attagene cis-factorial reporter mRNA, GLI element; actives raise or lower the signal. The gist of the method:
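HepG2 cells transiently transfected with cis-promoter multiplexed reporter units report endogenous transcription factor activity. After 24 h chemical exposure, reporter mRNA was quantified by RT-PCR, 6-FAM labelling, HpaI digestion and capillary electrophoresis, with bidirectional fitting against DMSO.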

In test [11] the target is Bile acid receptor (Homo sapiens) (UniProt Q96RI1). Briefly: ATG_IR1_CIS: Attagene CIS-FACTORIAL HepG2 Assay for human Nuclear Receptor Subfamily 1 Group H Member 4 (NR1H4), IR1 submotif (AID 2282946). Conditions: IR1 reporter transcription, actives raise or lower the signal. A digest of the protocol: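 Readout: reporter transcript levels by RT-PCR with fluorescent capillary electrophoresis, from HepG2 cells transiently transfected with multiplexed cis-regulated reporters and dosed 24 h. Gain- or loss-of-signal fitted versus DMSO negative control.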
Sequence of Bile acid receptor (Homo sapiens) (Q96RI1 whole entry, looked up): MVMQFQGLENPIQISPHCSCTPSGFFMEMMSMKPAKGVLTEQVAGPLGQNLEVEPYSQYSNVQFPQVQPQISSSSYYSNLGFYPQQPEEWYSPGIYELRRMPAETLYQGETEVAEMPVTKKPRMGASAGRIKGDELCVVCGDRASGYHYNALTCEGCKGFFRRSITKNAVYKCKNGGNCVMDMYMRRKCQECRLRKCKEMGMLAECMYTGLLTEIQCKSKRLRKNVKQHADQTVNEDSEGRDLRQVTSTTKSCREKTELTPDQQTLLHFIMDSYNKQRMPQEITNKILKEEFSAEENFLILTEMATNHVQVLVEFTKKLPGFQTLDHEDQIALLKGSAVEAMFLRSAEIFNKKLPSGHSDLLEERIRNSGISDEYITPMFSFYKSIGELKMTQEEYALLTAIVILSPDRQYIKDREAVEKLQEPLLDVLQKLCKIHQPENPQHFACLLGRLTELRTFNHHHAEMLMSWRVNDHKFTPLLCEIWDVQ

Test [12] can be described thus: ATG_GRE_CIS: Attagene CIS-FACTORIAL HepG2 Assay for human Glucocorticoid Response Elements (GRE) (AID 2282947). Conditions: HepG2 GRE cis-reporter, Attagene multiplex mRNA; actives raise or lower the signal. The gist of the method: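 Cells (HepG2) bearing transfected cis-promoter reporter transcription units were treated with chemical for 24 hours. Reporter mRNA was measured via RT-PCR with capillary electrophoresis, and activity was fitted in both directions relative to DMSO.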

Test [13] in a line: ATG_ISRE_CIS: Attagene CIS-FACTORIAL HepG2 Assay for human Interferon Regulatory Factor 1 (IRF1) binding to an Interferon-Stimulated Response Element (ISRE) (AID 2282948). To be noted: HepG2 ISRE cis-reporter (Attagene), mRNA transcription readout; actives raise or lower the signal. A digest of the protocol: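 Signal reflects induction or loss of ISRE-linked reporter mRNA in transiently transfected HepG2 cells after a 24 h treatment, detected by fluorescent RT-PCR fragments on capillary electrophoresis and normalised to DMSO.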

A short description of test [14]: ATG_M_32_CIS: Attagene CIS-FACTORIAL HepG2 Assay for M32 Transcription Factor (Internal Marker) (AID 2282949).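 Also: background control marker of the multiplexed CIS panel rather than a real target.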 Conditions: HepG2 Attagene cis-factorial M32 reporter, mRNA; actives raise or lower the signal. A digest of the protocol:
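HepG2 human liver cells transiently transfected with cis-promoter-driven multiple reporter transcription units, dosed 24 h. Reporter mRNA quantified by RT-PCR, FAM-labelled primer extension, HpaI digest and capillary electrophoresis; bidirectional fit versus DMSO baseline.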

The nature of test [15]: ATG_M_06_CIS: Attagene CIS-FACTORIAL HepG2 Assay for M06 Transcription Factor (Internal Marker) (AID 2282950). Conditions: HepG2 Attagene CIS-FACTORIAL M06 internal marker reporter; actives raise or lower the signal. The gist of the method:
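Serves as a background control readout. Transfected HepG2 exposed to compounds for 24 h, then reporter transcripts quantified by fluorescent RT-PCR and capillary electrophoresis. Both directions fitted against DMSO baseline.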

The target of test [16] is Hypoxia-inducible factor 1-alpha (Homo sapiens) (UniProt Q16665). Kind of test: ATG_HIF1a_CIS: Attagene CIS-FACTORIAL HepG2 Assay for human Hypoxia Inducible Factor 1 (HIF1A) (AID 2282951). To be noted: HepG2 Attagene cis-factorial HIF1a reporter transcription; actives raise or lower the signal. A digest of the protocol:
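Fluorescence intensity of capillary-separated, 6-FAM-labelled reporter amplicons gives mRNA induction in HepG2 cells carrying transfected cis-promoter reporter units; cells exposed 24 h, responses fitted up or down from DMSO.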

The target of test [17] is Hepatocyte nuclear factor 6 (Homo sapiens) (UniProt Q9UBC0). Briefly: ATG_HNF6_CIS: Attagene CIS-FACTORIAL HepG2 Assay for human Hepatocyte Nuclear Factor 6 (HNF6) (AID 2282952). To be noted: HepG2 Attagene cis-factorial HNF6 reporter transcription; actives raise or lower the signal. The gist of the method: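 Endogenous factor activity read in transiently transfected HepG2 via promoter-regulated reporter transcripts. RNA harvested 24 h post-dosing, reverse-transcribed, PCR-amplified, FAM-labelled, HpaI-digested and resolved by capillary electrophoresis; fitted in both directions against DMSO.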
Sequence of Hepatocyte nuclear factor 6 (Homo sapiens) (Q9UBC0 whole entry, looked up): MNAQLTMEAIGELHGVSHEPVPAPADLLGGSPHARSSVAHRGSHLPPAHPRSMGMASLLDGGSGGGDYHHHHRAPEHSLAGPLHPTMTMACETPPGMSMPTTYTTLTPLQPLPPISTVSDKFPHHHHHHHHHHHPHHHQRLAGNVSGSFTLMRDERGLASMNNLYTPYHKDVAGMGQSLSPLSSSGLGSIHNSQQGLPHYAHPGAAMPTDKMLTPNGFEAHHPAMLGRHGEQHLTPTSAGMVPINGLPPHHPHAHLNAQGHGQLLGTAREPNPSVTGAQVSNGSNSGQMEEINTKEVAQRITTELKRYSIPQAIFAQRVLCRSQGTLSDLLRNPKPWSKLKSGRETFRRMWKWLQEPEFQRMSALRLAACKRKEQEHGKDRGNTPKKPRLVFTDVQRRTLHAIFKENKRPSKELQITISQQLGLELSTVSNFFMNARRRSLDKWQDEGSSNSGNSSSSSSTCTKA

For test [18], the target named is Heat shock factor protein 1 (Homo sapiens) (UniProt Q00613). Briefly: ATG_HSE_CIS: Attagene CIS-FACTORIAL HepG2 Assay for human Heat Shock Transcription Factor 1 (HSE) (AID 2282953). To be noted: HepG2 HSE cis-reporter, Attagene RNA transcription; actives raise or lower the signal. The gist of the method: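 Endogenous transcription factor activity in transiently transfected HepG2, read as reporter mRNA by RT-PCR with fluorescent capillary electrophoresis after 24 h. Gain or loss of signal fitted versus DMSO baseline.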
Sequence of Heat shock factor protein 1 (Homo sapiens) (Q00613 whole entry, looked up): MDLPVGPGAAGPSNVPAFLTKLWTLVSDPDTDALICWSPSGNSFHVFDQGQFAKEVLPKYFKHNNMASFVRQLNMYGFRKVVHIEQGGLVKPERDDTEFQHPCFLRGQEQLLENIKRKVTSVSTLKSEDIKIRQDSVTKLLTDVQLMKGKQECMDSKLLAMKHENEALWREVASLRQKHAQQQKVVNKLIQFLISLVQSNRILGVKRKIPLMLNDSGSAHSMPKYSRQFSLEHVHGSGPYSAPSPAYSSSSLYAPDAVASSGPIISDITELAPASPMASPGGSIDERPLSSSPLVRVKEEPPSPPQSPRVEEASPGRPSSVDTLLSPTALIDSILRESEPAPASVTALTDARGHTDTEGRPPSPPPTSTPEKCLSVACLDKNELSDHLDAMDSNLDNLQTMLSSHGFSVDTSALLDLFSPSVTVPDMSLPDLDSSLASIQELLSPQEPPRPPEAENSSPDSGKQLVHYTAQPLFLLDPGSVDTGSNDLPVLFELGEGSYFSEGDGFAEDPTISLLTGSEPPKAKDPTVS

A short description of test [19]: ATG_MRE_CIS: Attagene CIS-FACTORIAL HepG2 Assay for human Metal Responsive Element (MRE) (AID 2282954). To be noted: HepG2 MRE cis-reporter transcription, Attagene multiplex; actives raise or lower the signal. The gist of the method: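 Cells were transfected with cis-promoter reporter transcription units, then dosed for 24 h. RNA was reverse-transcribed, amplified, fluorescently labelled and resolved by capillary electrophoresis, and activity was fitted in both directions relative to DMSO.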

A short description of test [20]: ATG_EGR_CIS: Attagene CIS-FACTORIAL HepG2 Assay for human Early Growth Response 1 (EGR1) (AID 2282938). Conditions: HepG2 Attagene CIS-FACTORIAL EGR reporter mRNA; actives raise or lower the signal. The gist of the method: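 Activity is taken as induction or loss of reporter mRNA versus DMSO, fitted bidirectionally. Transcripts from cis-regulated reporter units in transiently transfected HepG2 were measured after 24 h by RT-PCR with capillary electrophoresis.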

Activity calls are given as the source filed them. The calls were made as follows: active = hit-call score of the fitted dose curve at least 0.9, where 1 is the maximum; inactive = score below 0.9.

Sequence of Hypoxia-inducible factor 1-alpha (Homo sapiens) (Q16665 whole entry, looked up): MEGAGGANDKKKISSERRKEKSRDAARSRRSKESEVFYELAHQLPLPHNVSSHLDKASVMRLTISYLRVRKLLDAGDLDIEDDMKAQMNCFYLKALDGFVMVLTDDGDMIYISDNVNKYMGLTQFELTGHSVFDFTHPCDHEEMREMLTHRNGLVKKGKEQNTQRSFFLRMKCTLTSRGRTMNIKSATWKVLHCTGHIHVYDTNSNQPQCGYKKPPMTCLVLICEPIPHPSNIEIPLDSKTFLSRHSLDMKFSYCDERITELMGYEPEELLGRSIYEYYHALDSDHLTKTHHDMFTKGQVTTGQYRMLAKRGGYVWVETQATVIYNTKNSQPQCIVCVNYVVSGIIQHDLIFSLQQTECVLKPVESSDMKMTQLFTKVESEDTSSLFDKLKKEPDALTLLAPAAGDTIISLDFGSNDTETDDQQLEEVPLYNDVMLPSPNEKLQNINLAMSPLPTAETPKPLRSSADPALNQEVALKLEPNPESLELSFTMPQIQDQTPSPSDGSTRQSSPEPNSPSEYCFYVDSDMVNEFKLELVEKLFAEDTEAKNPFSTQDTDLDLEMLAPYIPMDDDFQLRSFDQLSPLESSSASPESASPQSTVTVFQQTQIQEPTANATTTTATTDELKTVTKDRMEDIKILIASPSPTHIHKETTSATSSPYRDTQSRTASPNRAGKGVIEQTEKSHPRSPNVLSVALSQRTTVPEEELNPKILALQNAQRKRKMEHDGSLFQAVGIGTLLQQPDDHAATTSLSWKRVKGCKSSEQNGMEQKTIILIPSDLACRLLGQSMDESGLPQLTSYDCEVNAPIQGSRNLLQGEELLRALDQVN
Sequence of Transcription factor E2F1 (Homo sapiens) (Q01094 whole entry, looked up): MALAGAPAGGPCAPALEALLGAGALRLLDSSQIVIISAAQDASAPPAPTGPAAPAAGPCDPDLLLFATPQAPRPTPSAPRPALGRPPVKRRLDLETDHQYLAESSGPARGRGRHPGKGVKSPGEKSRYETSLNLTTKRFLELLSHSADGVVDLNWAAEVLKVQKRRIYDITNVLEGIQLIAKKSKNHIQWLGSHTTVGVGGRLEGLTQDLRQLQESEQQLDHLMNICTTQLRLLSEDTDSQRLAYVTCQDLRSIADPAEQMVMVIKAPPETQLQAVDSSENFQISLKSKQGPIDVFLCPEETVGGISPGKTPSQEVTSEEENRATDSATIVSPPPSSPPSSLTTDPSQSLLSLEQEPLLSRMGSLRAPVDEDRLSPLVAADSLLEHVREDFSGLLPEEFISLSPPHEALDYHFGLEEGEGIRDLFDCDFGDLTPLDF

On to `OC(c1ccc(Cl)cc1)(c1ccc(Cl)cc1)C(Cl)(Cl)Cl`, for which the call in test [1], in test [2], in test [3], in test [4], in [5] and in test [6] was inactive. The call in test [7], in test [8], in test [9], in test [10], in test [11] and in test [12] was inactive. Further, the compound was called inactive in test [13], in test [14], in test [15], in [16], in [17] and in test [18]. Besides, in [19], the compound was classed as inactive.

On to `CC1(C)C(C=C(Cl)Cl)C1C(=O)OC(C#N)c1cccc(Oc2ccccc2)c1` (stereo unspecified), for which the result in test [1], in test [2], in [3], in test [20], in test [4] and in [6] was inactive. Besides, the result in [7], in test [8], in [9], in test [10], in test [12] and in [13] was inactive. Besides, the compound was classed as inactive in test [14], in test [15], in test [16], in test [17] and in test [18]. Also, the concentration at half-maximal activity (AC50) in [5] is 14.6 µM (active); in test [19] it was 14.9 µM (active).

Regarding `CCNC(=O)NC(=O)C(C#N)=NOC`, the result in test [1], in test [2], in test [3], in test [4], in [6] and in [7] was inactive. For the same compound, the outcome in [8], in test [9], in test [10], in test [11], in test [12] and in [13] was inactive. Moreover, the compound was called inactive in test [14], in test [15], in [16], in test [17], in test [18] and in test [19]. Moreover, the AC50 in test [5] is 50 µM (active).

With `CC1(C)CCC(=Cc2ccc(Cl)cc2)C1(O)Cn1cncn1` (stereo unspecified), the call in test [1], in test [2], in test [3], in test [20], in [4] and in test [5] was inactive. For the same compound, the outcome in [6], in [7], in test [8], in test [9], in test [10] and in test [12] was inactive. Further, the result in test [13], in [14], in test [15], in [16], in test [17] and in test [18] was inactive. The call in test [19] was inactive.

By AC50 is commonly meant the concentration at which the activity in the assay is half-maximal.
